Results taken from PubChem BioAssay AID1159580 (chemical genetic matrix, 2015).
Where “and” joins values, the source holds several entries; their conditions need not be identical. Equal entries are not always repeated. In all, about 5,500 compounds went through this assay and about 2,000 (36%) were called active. Inconclusive results (about 18%) are left out. No stated cut-off is given here; in the data, active means normalized growth mostly below about 0.91 (no sharp cut-off); inconclusive means no clear call, values can overlap the other calls; inactive means mostly above about 0.92. Some of the results follow.

Experiment: chemical genetic growth profiling, strain panel (AID 1159580);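 further: tested at 20 µM; growth read once vehicle control cultures reached saturation at 30 °C; 1 = growth at the plate median or of vehicle wells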
Details: S. cerevisiae deletion strains, growth OD

Measured: normalized growth

COc1ccc(C(=O)/C=C/c2ccccc2)cc1
inactive: locus YAL021C, strain ccr4, stronger effect = lower value 1.01 | locus YAL026C, strain drs2, stronger effect = lower value 0.924 | locus YAL030W, strain snc1, stronger effect = lower value 0.951 | locus YBL061C, strain skt5, stronger effect = lower value 0.947 | locus YBR171W, strain sec66, stronger effect = lower value 0.939 | locus YBR229C, strain ROT2, stronger effect = lower value 0.991 | locus YBR231C, strain swc5, stronger effect = lower value 0.927 | locus YBR279W, strain paf1, stronger effect = lower value 0.951 | locus YCL069W, strain vba3, stronger effect = lower value 0.944 | locus YCR088W, strain abp1, stronger effect = lower value 0.965 | locus YDL005C, strain med2, stronger effect = lower value 0.992 | locus YDL035C, strain GPR1, stronger effect = lower value 0.921 | locus YDL040C, strain nat1, stronger effect = lower value 1.01 | locus YDL101C, strain DUN1, stronger effect = lower value 0.941 | locus YDL185W, strain tfp1, stronger effect = lower value 0.942 | locus YDR001C, strain nth1, stronger effect = lower value 0.982 | locus YDR069C, strain doa4, stronger effect = lower value 0.995 | locus YDR150W, strain NUM1, stronger effect = lower value 1.01 | locus YDR159W, strain sac3, stronger effect = lower value 0.956 | locus YDR162C, strain NBP2, stronger effect = lower value 0.965 | locus YDR195W, strain ref2 1.1 | locus YDR297W, strain sur2, stronger effect = lower value 0.939 | locus YDR334W, strain swr1, stronger effect = lower value 0.999 | locus YDR388W, stronger effect = lower value 0.955 | locus YEL037C, strain rad23, stronger effect = lower value 0.982 | locus YER015W, strain faa2, stronger effect = lower value 0.956 | locus YER111C, strain swi4, stronger effect = lower value 0.968 | locus YER167W, strain BCK2, stronger effect = lower value 0.994 | locus YFR010W, strain ubp6, stronger effect = lower value 0.96 | locus YGL167C, strain pmr1, stronger effect = lower value 0.971 | locus YHR013C, strain ard1, stronger effect = lower value 0.947 | locus YHR027C, strain rpn1, stronger effect = lower value 0.939 | locus YHR079C, strain IRE1 (second series), stronger effect = lower value 0.932 | locus YHR094C, strain hxt1, stronger effect = lower value 0.941 | locus YIL066C, strain RNR3, stronger effect = lower value 0.919 | locus YIL073C, strain SPO22, stronger effect = lower value 0.889 | locus YIL125W, strain kgd1, stronger effect = lower value 0.985 | locus YJL092W, strain hpr5, stronger effect = lower value 0.965 | locus YJL115W, strain asf1, stronger effect = lower value 0.984 | locus YJL134W, strain LCB3, stronger effect = lower value 0.99 | locus YJL154C, strain vps35, stronger effect = lower value 0.995 | locus YJL168C, strain set2, stronger effect = lower value 0.959 | locus YJL187C, strain SWE1 (second series), stronger effect = lower value 0.908 | locus YJR066W, strain TOR1, stronger effect = lower value 0.841 | locus YKL068W, stronger effect = lower value 0.983 | locus YKL085W, strain MDH1 (second series), stronger effect = lower value 0.974 | locus YKL085W, strain MDH1, stronger effect = lower value 0.974 | locus YKL190W, strain CNB1, stronger effect = lower value 1.01 | locus YKR026C, strain gcn3, stronger effect = lower value 0.983 | locus YKR091W, strain srl3, stronger effect = lower value 0.982 | locus YLL026W, stronger effect = lower value 0.971 | locus YLL041C, strain sdh2, stronger effect = lower value 0.999 | locus YLR039C, strain RIC1, stronger effect = lower value 0.792 | locus YLR058C, strain SHM2, stronger effect = lower value 0.899 | locus YLR102C, strain apc9, stronger effect = lower value 0.964 | locus YLR258W, strain gsy2, stronger effect = lower value 0.936 | locus YLR357W, strain rsc2, stronger effect = lower value 0.957 | locus YLR370C, strain arc18, stronger effect = lower value 0.978 | locus YLR384C, strain iki3, stronger effect = lower value 0.969 | locus YML016C, strain PPZ1, stronger effect = lower value 0.947 | locus YML120C, strain ndi1, stronger effect = lower value 0.954 | locus YML124C, strain tub3, stronger effect = lower value 0.958 | locus YMR129W, stronger effect = lower value 0.985 | locus YMR231W, strain pep5, stronger effect = lower value 1 | locus YMR307W, strain GAS1, stronger effect = lower value 0.939 | locus YNL067W, strain RPL9B, stronger effect = lower value 0.954 | locus YNL128W, strain TEP1, stronger effect = lower value 0.922 | locus YNL183C, strain NPR1, stronger effect = lower value 0.838 | locus YNL209W, strain ssb2, stronger effect = lower value 0.968 | locus YNL250W, strain rad50, stronger effect = lower value 0.958 | locus YNL271C, strain bni1, stronger effect = lower value 0.92 | locus YNL322C, strain KRE1 (second series), stronger effect = lower value 0.917 | locus YNR049C, strain mso1, stronger effect = lower value 0.995 | locus YNR052C, strain pop2, stronger effect = lower value 0.941 | locus YOL006C, strain TOP1, stronger effect = lower value 0.664 | locus YOL012C, strain htz1 0.771 | locus YOR001W, strain rrp6, stronger effect = lower value 0.905 | locus YOR061W, strain CKA2, stronger effect = lower value 0.981 | locus YOR069W, strain VPS5, stronger effect = lower value 0.958 | locus YOR070C, strain gyp1, stronger effect = lower value 0.928 | locus YOR080W, strain dia2, stronger effect = lower value 0.981 | locus YOR136W, strain idh2, stronger effect = lower value 0.939 | locus YOR265W, strain rbl2, stronger effect = lower value 0.994 | locus YOR316C, strain cot1, stronger effect = lower value 0.966 | locus YPL240C, strain hsp82, stronger effect = lower value 0.954 | locus YPR119W, strain clb2, stronger effect = lower value 0.964 | locus YPR141C, strain kar3, stronger effect = lower value 0.965
active: locus YBR009C, strain hhf1, stronger effect = lower value 0.825 | locus YBR021W, strain FUR4, stronger effect = lower value 0.782 | locus YBR023C, strain chs3, stronger effect = lower value 0.911 | locus YCL011C, strain gbp2, stronger effect = lower value 0.902 | locus YCL016C, strain dcc1, stronger effect = lower value 0.876 | locus YCL029C, strain bik1, stronger effect = lower value 0.822 | locus YCL061C, strain MRC1, stronger effect = lower value 0.846 | locus YDL074C, strain BRE1, stronger effect = lower value 0.738 | locus YDL192W, strain arf1, stronger effect = lower value 0.832 | locus YDR101C, strain arx1, stronger effect = lower value 0.867 | locus YDR137W, strain rgp1, stronger effect = lower value 0.845 | locus YDR318W, strain mcm21, stronger effect = lower value 0.798 | locus YDR335W, strain msn5, stronger effect = lower value 0.889 | locus YDR392W, strain spt3, stronger effect = lower value 0.194 | locus YDR502C, strain sam2, stronger effect = lower value 0.787 | locus YEL003W, strain gim4, stronger effect = lower value 0.856 | locus YEL061C, strain CIN8 (second series), stronger effect = lower value 0.844 | locus YER016W, strain bim1, stronger effect = lower value 0.91 | locus YER110C, stronger effect = lower value 0.873 | locus YER155C, strain BEM2 (second series), stronger effect = lower value 0.268 | locus YER155C, strain BEM2, stronger effect = lower value 0.686 | locus YGL078C, strain dbp3, stronger effect = lower value 0.906 | locus YGL086W, strain mad1, stronger effect = lower value 0.779 | locus YGL173C, strain kem1, stronger effect = lower value 0.889 | locus YGL227W, strain vid30, stronger effect = lower value 0.892 | locus YGL240W, strain doc1, stronger effect = lower value 0.762 | locus YGL248W, strain PDE1, stronger effect = lower value 0.824 | locus YGL253W, strain hxk2, stronger effect = lower value 0.908 | locus YGR135W, strain pre9, stronger effect = lower value 0.696 | locus YGR252W, strain gcn5, stronger effect = lower value 0.629 | locus YHR079C, strain IRE1, stronger effect = lower value 0.756 | locus YHR129C, strain ARP1, stronger effect = lower value 0.87 | locus YHR142W, strain chs7, stronger effect = lower value 0.767 | locus YHR200W, strain rpn10, stronger effect = lower value 0.866 | locus YIR030C, strain dcg1, stronger effect = lower value 0.888 | locus YJL095W, strain BCK1 (second series), stronger effect = lower value 0.886 | locus YJL095W, strain BCK1, stronger effect = lower value 0.544 and 0.84 | locus YJL129C, strain trk1, stronger effect = lower value 0.859 | locus YJL164C, strain tpk1, stronger effect = lower value 0.887 | locus YJL166W, strain qcr8, stronger effect = lower value 0.746 | locus YJL187C, strain SWE1, stronger effect = lower value 0.917 | locus YKL009W, strain mrt4, stronger effect = lower value 0.834 | locus YKL160W, strain elf1, stronger effect = lower value 0.878 | locus YKR001C, strain vps1, stronger effect = lower value 0.783 | locus YLL001W, strain dnm1, stronger effect = lower value 0.898 | locus YLR027C, strain aat2, stronger effect = lower value 0.846 | locus YLR113W, strain HOG1, stronger effect = lower value 0.628 | locus YLR221C, strain rsa3, stronger effect = lower value 0.809 | locus YLR262C, strain YPT6 (second series), stronger effect = lower value 0.855 | locus YLR268W, strain sec22, stronger effect = lower value 0.818 | locus YLR320W, strain mms22, stronger effect = lower value 0.525 | locus YLR330W, strain CHS5, stronger effect = lower value 0.854 | locus YLR342W, strain FKS1, stronger effect = lower value 0.839 | locus YLR371W, strain rom2, stronger effect = lower value 0.796 | locus YLR418C, strain cdc73, stronger effect = lower value 0.358 | locus YML032C, strain rad52, stronger effect = lower value 0.746 | locus YMR058W, strain fet3, stronger effect = lower value 0.803 | locus YMR078C, strain ctf18, stronger effect = lower value 0.73 | locus YMR125W, strain sto1, stronger effect = lower value 0.856 | locus YMR205C, strain PFK2, stronger effect = lower value 0.707 | locus YMR223W, strain ubp8, stronger effect = lower value 0.852 | locus YNL071W, strain lat1, stronger effect = lower value 0.307 | locus YNL233W, strain BNI4, stronger effect = lower value 0.777 | locus YNL248C, strain rpa49, stronger effect = lower value 0.687 | locus YNL298W, strain CLA4, stronger effect = lower value 0.858 | locus YNL307C, strain MCK1, stronger effect = lower value 0.239 | locus YOL147C, strain pex11, stronger effect = lower value 0.752 | locus YOR083W, strain WHI5, stronger effect = lower value 0.86 | locus YOR106W, strain vam3, stronger effect = lower value 0.823 | locus YOR144C, strain elg1, stronger effect = lower value 0.897 | locus YOR184W, strain ser1, stronger effect = lower value 0.43 | locus YOR231W, strain MKK1, stronger effect = lower value 0.757 | locus YOR270C, strain vph1, stronger effect = lower value 0.613 | locus YOR290C, strain snf2, stronger effect = lower value 0.792 | locus YPL051W, strain arl3, stronger effect = lower value 0.868 | locus YPL078C, strain atp4, stronger effect = lower value 0.799 | locus YPL106C, strain sse1, stronger effect = lower value 0.76 | locus YPL256C, strain CLN2, stronger effect = lower value 0.74 | locus YPR163C, strain tif3, stronger effect = lower value 0.432 | locus YPR167C, strain met16, stronger effect = lower value 0.889 | strain wtn01, stronger effect = lower value 0.811
0.95 (inactive) and 0.812 (active): locus YHR030C, strain SLT2, stronger effect = lower value
